Assay results from PubChem BioAssay AID1159606 (Sanford-Burnham Center for Chemical Genomics, 2016).
The campaign covered roughly 360,000 compounds. About 7,300 (2%) were called active. The full list was thinned out, with actives kept by preference. Values without a mark were called inactive. Rule as the data show it: active = inhibition above about 50%; inactive = the rest.

experiment: blockers of TWEAK-induced Fn14 reporter activity – luciferase reporter cells, uHTS, primary screen (AID 1159606); settings: TWEAK-stimulated Fn14 reporter cells, luciferase luminescence, 8 h; at 10 µM; active compounds read high

Compound	inhibition
CC(C)NC(=O)c1ccccc1S(=O)c1ccccc1C#N (stereo not drawn)	3.58%
CCOc1ccc(NC(=S)N2CCC(NC(=O)c3ccccc3)CC2)cc1	-4.25%
COc1ccc(/C=C/C(=O)Nc2ccc(C)cc2)cc1S(=O)(=O)N1CCOCC1	-4.91%
CN(C)S(=O)(=O)c1ccc(Oc2ccc(S(=O)(=O)N(C)C)cc2)cc1	6.23%
CCOC(=O)[C@]12CCC=C1N(Cc1ccccc1)C(=O)[C@H](CC(=O)N1CCCC1)C2	15.9%
Cc1cc(=O)oc2c3c(cc(OCC(=O)NCC(O)c4ccccc4)c12)OC(C)(C)CC3 (stereo not drawn)	-0.31%
Cc1nc2ccccc2c(=O)n1NC(=O)c1ccc(Cl)c([N+](=O)[O-])c1	32.6%
COc1cc(C(=O)OCC(=O)N(CC(C)C)C2CCS(=O)(=O)C2)ccc1OCC(C)C (stereo not drawn)	-5.97%
COc1cccc(C2c3[nH]c4ccccc4c3CCN2Cc2cccc(C)n2)c1 (stereo not drawn)	1.39%
CCc1nc2ccc(C(=O)NC3CCN(Cc4ccccc4)CC3)cn2c1N(CC)CCOC	-14.1%
OC(c1ccccc1)(c1ccccc1)C1CCN(CCCOc2ccccc2)CC1	1.25%
Cc1ccc(NC(=O)Cc2nc(COC(=O)C(C)NS(=O)(=O)c3ccc(C)cc3)cs2)cc1 (stereo not drawn)	-7.54%
Oc1c(CN2CCCC2)cc(COCc2ccccc2)c2cccnc12	9.88%
O=C(NCc1ccccn1)[C@@H]1CCCN1C(=O)[C@@H]1CCCN1C(=O)c1ccccc1	7.41%
Cc1nc2nc3c(cn2n1)C(=O)CC(c1ccccc1)C3 (stereo not drawn)	8.49%
CCc1ccc(-c2nnn(Cc3nc4ccccc4s3)n2)cc1	-5.59%
COc1ccc2c(c1)C=CC1(O2)N(CCO)c2ccccc2C1(C)C (stereo not drawn)	86.2% (active)
O=S1(=O)CCOC[C@H](CC2CCCCC2)N1Cc1ccc(F)cc1	3.84%
CCN1/C(=C\c2ccc3ccccc3[n+]2CC)Sc2cc(C)ccc21	57.2% (active)
COc1ccccc1C(=O)NC(=S)Nc1ccc(N2CCOCC2)cc1	-34.2%
CCOC(=O)C1CCCN(C(=O)c2cc(-c3cccs3)oc2C)CC1 (stereo not drawn)	31.6%
CC(Sc1nncn1C)C(=O)NCCC1=CCCCC1 (stereo not drawn)	-1.74%

Compound	inhibition
COCCn1c(C)cc(C(=O)COC(=O)CNC(=O)c2ccco2)c1C	5.04%
COc1cccc2sc(Nc3nc(C)c(C(C)=O)s3)nc12	94.3% (active)
Nc1nc(SCC(=O)N2CCN(S(=O)(=O)c3ccc(Cl)cc3)CC2)n[nH]1	4.55%
CCOC(=O)C1CCCCN1Cc1ccc(OC)c(OC)c1OC (stereo not drawn)	-2.28%
COc1cccc(CNc2nc(NCc3ccccc3OC)nc3ccsc23)c1	63.1% (active)
O=C(CN1C(=O)c2ccccc2S1(=O)=O)N1CCc2ccccc21	103% (active)
CC[C@@H]1Cc2cc(O)ccc2C2=C1c1ccc(O)cc1C[C@H]2CC	77% (active)
O=C(NC1CC1)c1cccc(Br)c1	84.3% (active)
CN(C)c1nc(N)nc(CSc2nnnn2-c2cccc3ccccc23)n1	-0.11%
CC(=O)c1ccc(S(=O)(=O)N(C)CCCC(=O)N(C)Cc2ccccc2F)cc1	13.5%
O=S1(=O)CC(N2CCN(Cc3ccccc3F)CC2)CN1Cc1cn(Cc2cccc(C(F)(F)F)c2)nn1 (stereo not drawn)	10.4%
O=C(CC1SC(N2CCCC2)=NC1=O)Nc1ccc(C(=O)NCCc2ccc(F)cc2)cc1 (stereo not drawn)	-8.62%
Clc1ccc(-n2nnnc2-c2cnc(-c3ccccn3)nc2-c2cccs2)cc1	10%
Cc1cc(Cl)c(S(=O)(=O)NCC2CCCO2)cc1OCC(N)=O (stereo not drawn)	3.22%
Nc1cccc(OCCCCCOc2cccc(N)c2)c1	-9.63%
Cc1ccc(-c2cn3cc(C)ccc3n2)cc1	105% (active)
C=CCOc1ccc(/C=C2\SC(=S)N(CCC(=O)O)C2=O)cc1	90% (active)
COc1ccc(C(C)(NC(C)=O)c2nc(-c3ccc(S(C)(=O)=O)cc3)cs2)cc1 (stereo not drawn)	-12.5%
COc1ccc(-n2nnnc2-c2nc3ccccc3s2)cc1	74% (active)
O=C(Nc1ccncc1)c1c(F)cccc1F	66.7% (active)
N#CCSc1nc2c(c(=O)n1Cc1ccccc1)C1(CCCC1)Cc1ccccc1-2	13.4%
COc1ccc(CNC(=O)CN2C(=O)c3ccccc3S2(=O)=O)cc1	8.55%

Compound	inhibition
Cc1csc(NC(=O)CSc2nc(=O)cc(N)n2-c2ccc(F)cc2)n1	27.6%
CO/N=C(\N)c1ccc([N+](=O)[O-])cc1	0.74%
O=C(CCCCCn1c(=S)[nH]c2cc3c(cc2c1=O)OCO3)N1CCN(c2ccc(F)cc2)CC1	-18.2%
O=C(NCc1ccc(F)cc1)c1cc(C2CCCCN2C(=O)C2CCCCC2)on1 (stereo not drawn)	32.6%
COc1ccc(NC(=O)CN2C(=O)NC(C)(c3ccccc3)C2=O)cn1 (stereo not drawn)	-0.71%
CCOCCCNC(=O)C(NC(=O)CNC(=O)c1ccccc1)c1ccc(OC)cc1 (stereo not drawn)	-12.7%
OCC1(CO)CC2(C1)CC(CO)(CO)C2	15.3%
O=C(Nc1ccc2c(c1)OCCO2)C1c2ccccc2OCC(=O)N1Cc1ccccn1 (stereo not drawn)	-0.53%
COc1ccc(C2NC(=S)NC3=C2CCc2ccccc23)cc1OC (stereo not drawn)	9.33%
COc1ccc(NC(=O)C2Cc3c(-c4ccc5c(c4)OCO5)ccnc3O2)cn1 (stereo not drawn)	14.2%
CC(=O)Nc1cc(-c2ccccc2N(C)C)cn2c(-c3ccc(F)c(Cl)c3)cnc12	-9.86%
COc1ccc(C(c2nnnn2C2CCCC2)N2CCN(C/C=C/c3ccccc3)CC2)cc1 (stereo not drawn)	-2.02%
CCCOc1ccc(F)cc1-c1cc(C(=O)Nc2ccc(F)c(Cl)c2)[nH]n1	76.2% (active)
O=[N+]([O-])c1ccccc1/C=N/n1c(COc2ccccc2)n[nH]c1=S	17.8%
Cc1ccc(-c2noc(CCC(=O)Nc3ccccc3N3CCN(C)CC3)n2)cc1	12.3%
Cc1ccc(S(=O)(=O)NCC(C)NS(C)(=O)=O)cc1 (stereo not drawn)	4.2%
CC(C)(C)NC(=O)Cn1cnc2cc([N+](=O)[O-])ccc2c1=O	83% (active)
O=C(O)c1cc(S(=O)(=O)N(Cc2ccccc2)c2cccc(C(F)(F)F)c2)ccc1Cl	9.03%
CC(=O)N1C(C)c2ccccc2C(C)(C)CC12CCCCC2 (stereo not drawn)	-11.4%
CC(C)CN(C(=O)c1cccc(S(=O)(=O)N2CCCCC2)c1)C1CCS(=O)(=O)C1 (stereo not drawn)	-4.27%
COC(=O)[C@]12CCCCC=C1N(CCC1=CCCCC1)C(=O)[C@H](CC(=O)NCC1CCCCC1)C2	9.77%
O=[N+]([O-])c1ccc2oc(-c3cccc(O)c3)nc2c1	5.84%

Compound	inhibition
Cc1ccc(C(=O)O/N=C(\N)c2ccccn2)cc1Cl	92.3% (active)
O=C(Nc1cc(S(=O)(=O)N2CCOCC2)ccc1N1CCOCC1)c1c(F)cccc1Cl	-8.44%
CCN(CC)C(=O)CCC(=O)Nc1ccc(C(=O)OC)cc1	0.79%
CC(OC(=O)/C=C/c1ccccc1)C(=O)NC1CCCCC1C (stereo not drawn)	-1.03%
O=C(Cn1nnc2ccccc2c1=O)Nc1cc(C(F)(F)F)ccc1N1CCOCC1	1.74%
CCOC(=O)[C@H]1Nc2ccc(Cl)cc2[C@@H]2[C@H]1C1CC(c3ccccc31)N2C(=O)OCc1ccccc1 (stereo partly drawn)	-23.5%
CCOc1ccc(CCNC(=O)COC(=O)C2CCN(c3ccc(C(F)(F)F)cn3)CC2)cc1OCC	6.43%
O=C(c1ccc(F)cc1)n1c(=S)nc2ccccn21	78.2% (active)
CCCCCc1c(-c2ccc(OC)c(OC)c2)ncn1CCc1ccccc1OC	62.6% (active)
Cc1ccc(S(=O)(=O)CCC(=O)OCC(=O)N(C)Cc2ccccc2)cc1	4.76%
CN(C)CCn1c2c(c(SCC(=O)Nc3ccccc3C(F)(F)F)nc1=O)CCCC2	-2.47%
Cc1cc(NC(=O)CSc2nnnn2-c2ccc(F)cc2)no1	-11.5%
Cc1ccc(-c2ccc(CN3C(C)C(=O)N(Cc4cn(CCC5OCCCO5)nn4)CCS3(=O)=O)cc2)cc1 (stereo not drawn)	5.69%
O=C(Nc1ccc(Cl)cn1)c1cnn2cccnc12	5.94%
CN1CCN(S(=O)(=O)c2ccc(N3CCN(S(=O)(=O)c4cccs4)CC3)nc2)CC1	-14.8%
COc1ccc(NC(=O)CCNC(=O)Cn2cnc3sc4c(c3c2=O)CCCC4)cc1OC	-3.89%
CCOc1ccc(CCN2C(=O)C(=O)N([C@@H](Cc3ccc(O)cc3)CN3CCC[C@H]3CN3C(=O)C(=O)NC[C@@H]3CC(C)C)C[C@@H]2Cc2ccccc2)cc1	20.7%
COc1ccc(CNc2nnnn2C)cc1	2.29%
COc1ccc(COC[C@H](CC(C)C)N2CCN(C(=O)c3cccc(C(F)(F)F)c3)CCC2=O)cc1	0.93%
O=C(O)c1ccc(N/N=C/c2ccc3ncccc3c2)cc1	95.2% (active)
COc1ccc(-c2csc(NC3OC(=O)c4ccccc43)n2)cc1 (stereo not drawn)	66.2% (active)
CCc1oc(-c2ccc(OC)cc2)c(C(=O)OCCCCCO)c1C(C)OCCO (stereo not drawn)	-8.4%
